# Legend:
# Assay in all cases: DAPPL (digital affinity profiling via proximity ligation, sequencing); 10 mM Tris-HCl pH 7.5, 50 mM NaCl, 1 mM DTT, 4% glycerol, room temperature, 30 min; GST-TFs on glutathione beads, 16-mer random dsDNA library, 0.1% formaldehyde crosslink after washing; high values mean tight binding
# Details in all cases: protein: recombinant; tags: N-terminal GST; dsDNA, one strand shown
# ELF4 = ELF4 (Homo sapiens, UniProt Q99607 1-663)
# Procedure, shortened: (§1)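 Pools were built from human transcription factors expressed in yeast as GST fusions, captured on glutathione beads and DNA-barcoded, along with a tag-only sample. Incubation with 200 nmole of a 16-mer random double-stranded DNA library lasted 30 min at room temperature in Tris/NaCl/DTT/glycerol buffer, and was followed by washing, 0.1% formaldehyde crosslinking, proximity ligation, PCR amplification and Illumina NextSeq500 sequencing. Binding signal is the quotient of each hexamer's read frequency for a factor and its frequency for the tag-only sample.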
# ETV2 = target: T1, ETV2 (Homo sapiens, UniProt O00321 1-342)
# T1 sequence: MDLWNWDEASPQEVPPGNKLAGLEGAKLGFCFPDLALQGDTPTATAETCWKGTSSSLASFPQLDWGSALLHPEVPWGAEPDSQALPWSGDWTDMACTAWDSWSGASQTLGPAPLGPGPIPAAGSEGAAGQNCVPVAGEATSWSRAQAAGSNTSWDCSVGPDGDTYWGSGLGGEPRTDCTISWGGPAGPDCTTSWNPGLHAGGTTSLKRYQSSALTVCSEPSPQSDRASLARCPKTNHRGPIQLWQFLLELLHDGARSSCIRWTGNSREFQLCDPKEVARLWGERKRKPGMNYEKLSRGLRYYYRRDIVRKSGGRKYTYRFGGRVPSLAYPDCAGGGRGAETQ
# Procedure, shortened: as §1
# ELF3 = target: T2, ELF3 (Homo sapiens, UniProt P78545 1-371)
# T2 sequence: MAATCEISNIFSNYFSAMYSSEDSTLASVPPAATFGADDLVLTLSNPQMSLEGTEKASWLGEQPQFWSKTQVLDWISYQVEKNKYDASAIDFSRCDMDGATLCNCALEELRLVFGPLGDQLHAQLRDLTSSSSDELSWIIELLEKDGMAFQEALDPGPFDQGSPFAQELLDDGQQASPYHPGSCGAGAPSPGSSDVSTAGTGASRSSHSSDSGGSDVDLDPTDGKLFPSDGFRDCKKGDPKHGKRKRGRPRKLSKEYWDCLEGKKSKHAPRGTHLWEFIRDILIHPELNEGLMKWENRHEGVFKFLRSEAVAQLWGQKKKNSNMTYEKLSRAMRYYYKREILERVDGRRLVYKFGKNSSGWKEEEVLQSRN
# Procedure, shortened: as §1
# ETV1 = ETV1 (Homo sapiens, UniProt P50549 1-477)
# Chain of ETV1 (P50549 whole entry): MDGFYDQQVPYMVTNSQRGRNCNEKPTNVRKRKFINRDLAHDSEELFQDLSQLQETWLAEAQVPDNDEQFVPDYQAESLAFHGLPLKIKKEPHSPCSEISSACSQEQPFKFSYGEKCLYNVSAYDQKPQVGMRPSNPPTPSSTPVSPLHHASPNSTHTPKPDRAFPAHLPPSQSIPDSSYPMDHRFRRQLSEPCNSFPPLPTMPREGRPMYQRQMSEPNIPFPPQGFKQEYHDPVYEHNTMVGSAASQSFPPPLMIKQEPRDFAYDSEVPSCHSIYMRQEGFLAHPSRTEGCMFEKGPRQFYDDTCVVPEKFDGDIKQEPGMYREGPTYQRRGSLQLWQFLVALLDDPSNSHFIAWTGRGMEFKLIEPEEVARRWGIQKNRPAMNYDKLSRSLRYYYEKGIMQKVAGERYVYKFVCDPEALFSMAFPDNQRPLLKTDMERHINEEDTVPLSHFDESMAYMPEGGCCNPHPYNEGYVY
# Procedure, shortened: as §1
# ERF = target: T3, ERF (Homo sapiens, UniProt P50548 1-548)
# T3 sequence: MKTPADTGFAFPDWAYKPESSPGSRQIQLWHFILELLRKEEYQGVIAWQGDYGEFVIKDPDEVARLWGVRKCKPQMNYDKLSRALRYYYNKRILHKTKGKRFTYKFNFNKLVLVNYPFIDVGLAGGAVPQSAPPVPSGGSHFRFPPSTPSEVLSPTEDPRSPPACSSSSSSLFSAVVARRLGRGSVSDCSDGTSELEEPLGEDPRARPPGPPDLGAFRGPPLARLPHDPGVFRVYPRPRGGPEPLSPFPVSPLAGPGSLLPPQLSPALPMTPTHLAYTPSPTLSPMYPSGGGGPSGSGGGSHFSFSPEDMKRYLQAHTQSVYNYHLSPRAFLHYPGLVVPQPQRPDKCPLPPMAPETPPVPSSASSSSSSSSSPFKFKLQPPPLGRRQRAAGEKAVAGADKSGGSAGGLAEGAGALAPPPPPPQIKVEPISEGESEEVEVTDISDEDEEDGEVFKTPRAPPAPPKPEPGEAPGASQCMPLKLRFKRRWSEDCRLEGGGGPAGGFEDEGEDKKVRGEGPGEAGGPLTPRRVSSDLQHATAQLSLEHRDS
# Procedure, shortened: as §1
# ETV3L = target: T4, ETV3L (Homo sapiens, UniProt Q6ZN32 1-361)
# T4 sequence: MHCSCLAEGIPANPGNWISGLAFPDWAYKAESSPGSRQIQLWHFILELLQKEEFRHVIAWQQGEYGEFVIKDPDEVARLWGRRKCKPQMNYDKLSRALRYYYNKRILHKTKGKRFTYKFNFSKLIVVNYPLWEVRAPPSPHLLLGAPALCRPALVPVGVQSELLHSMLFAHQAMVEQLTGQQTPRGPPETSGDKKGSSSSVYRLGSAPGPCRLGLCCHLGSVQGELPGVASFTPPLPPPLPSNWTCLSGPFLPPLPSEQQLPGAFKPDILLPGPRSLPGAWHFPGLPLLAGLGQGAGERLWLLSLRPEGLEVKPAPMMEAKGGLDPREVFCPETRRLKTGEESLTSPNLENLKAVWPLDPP
# Procedure, shortened: as §1
# ETS2 = target: T5, ETS2 (Homo sapiens, UniProt P15036 1-469)
# T5 sequence: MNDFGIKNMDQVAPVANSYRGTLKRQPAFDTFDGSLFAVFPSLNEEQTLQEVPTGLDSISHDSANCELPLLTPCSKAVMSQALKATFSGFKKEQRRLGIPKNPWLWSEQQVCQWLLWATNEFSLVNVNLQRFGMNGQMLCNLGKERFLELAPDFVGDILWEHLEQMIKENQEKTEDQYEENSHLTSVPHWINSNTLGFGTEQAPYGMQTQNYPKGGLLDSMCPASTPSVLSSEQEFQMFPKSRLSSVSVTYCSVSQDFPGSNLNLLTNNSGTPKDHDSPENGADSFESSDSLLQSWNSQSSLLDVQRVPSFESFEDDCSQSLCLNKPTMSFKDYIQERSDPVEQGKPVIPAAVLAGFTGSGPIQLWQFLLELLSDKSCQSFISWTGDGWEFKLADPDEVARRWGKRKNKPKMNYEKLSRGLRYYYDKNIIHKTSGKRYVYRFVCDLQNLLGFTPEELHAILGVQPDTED
# Procedure, shortened: as §1
# ETV7 = target: T6, ETV7 (Homo sapiens, UniProt Q9Y603 1-341)
# T6 sequence: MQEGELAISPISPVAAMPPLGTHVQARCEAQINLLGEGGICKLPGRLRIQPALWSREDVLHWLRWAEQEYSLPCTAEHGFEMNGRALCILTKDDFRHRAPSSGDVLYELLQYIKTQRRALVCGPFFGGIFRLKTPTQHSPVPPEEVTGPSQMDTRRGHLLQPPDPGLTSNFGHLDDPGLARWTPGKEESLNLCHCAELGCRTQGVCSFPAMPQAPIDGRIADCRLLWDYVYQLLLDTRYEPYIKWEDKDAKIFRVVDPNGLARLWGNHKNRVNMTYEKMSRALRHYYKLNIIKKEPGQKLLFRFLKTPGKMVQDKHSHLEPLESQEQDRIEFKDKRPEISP
# Procedure, shortened: as §1
# ETV3 = target: T7, ETV3 (Homo sapiens, UniProt P41162-2 1-143)
# T7 sequence: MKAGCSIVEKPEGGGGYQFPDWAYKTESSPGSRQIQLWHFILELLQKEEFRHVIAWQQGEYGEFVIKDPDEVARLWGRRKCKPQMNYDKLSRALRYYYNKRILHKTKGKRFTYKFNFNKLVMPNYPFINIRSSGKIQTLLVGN
# Procedure, shortened: as §1
# ETV6 = ETV6 (Homo sapiens, UniProt P41212 1-452)
# Chain of ETV6 (P41212 whole entry): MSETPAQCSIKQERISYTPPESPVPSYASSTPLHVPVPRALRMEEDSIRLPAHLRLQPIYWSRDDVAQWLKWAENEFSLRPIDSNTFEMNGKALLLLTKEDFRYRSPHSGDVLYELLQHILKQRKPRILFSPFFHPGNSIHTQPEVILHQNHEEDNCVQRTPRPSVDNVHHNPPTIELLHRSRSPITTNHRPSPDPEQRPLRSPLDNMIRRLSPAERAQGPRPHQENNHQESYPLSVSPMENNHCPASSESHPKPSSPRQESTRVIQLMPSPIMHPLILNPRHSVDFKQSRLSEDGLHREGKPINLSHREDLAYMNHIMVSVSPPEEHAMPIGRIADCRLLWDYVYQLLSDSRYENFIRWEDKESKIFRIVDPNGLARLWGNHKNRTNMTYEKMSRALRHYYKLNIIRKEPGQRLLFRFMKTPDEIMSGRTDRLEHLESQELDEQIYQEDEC
# Procedure, shortened: as §1
# Chain of ELF4 (Q99607 whole entry, the tested form may be a part): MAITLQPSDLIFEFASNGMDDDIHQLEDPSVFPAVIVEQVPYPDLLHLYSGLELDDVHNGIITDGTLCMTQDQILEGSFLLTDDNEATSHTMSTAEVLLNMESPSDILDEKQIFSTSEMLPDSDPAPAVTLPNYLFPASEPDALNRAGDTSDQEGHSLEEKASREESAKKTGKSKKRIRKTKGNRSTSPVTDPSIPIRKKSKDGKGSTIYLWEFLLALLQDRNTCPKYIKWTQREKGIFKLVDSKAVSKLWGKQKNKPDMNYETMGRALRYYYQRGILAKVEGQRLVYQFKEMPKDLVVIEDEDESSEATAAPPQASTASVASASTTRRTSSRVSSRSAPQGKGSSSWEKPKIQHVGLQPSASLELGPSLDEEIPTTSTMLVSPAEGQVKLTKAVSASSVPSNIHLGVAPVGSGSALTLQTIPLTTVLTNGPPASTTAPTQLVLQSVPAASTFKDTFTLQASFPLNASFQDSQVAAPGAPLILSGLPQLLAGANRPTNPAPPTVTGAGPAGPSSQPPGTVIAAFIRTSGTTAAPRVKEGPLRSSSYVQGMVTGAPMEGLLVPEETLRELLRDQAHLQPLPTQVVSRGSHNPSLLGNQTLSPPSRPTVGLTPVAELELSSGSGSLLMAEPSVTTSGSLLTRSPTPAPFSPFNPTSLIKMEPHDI
sequence,measurement,setting,value
AAACCG,binding signal,ELF4,"1.07 fold enrichment (6-mer frequency, TF over GST control)"
same,binding signal,ETV2,"1.03 fold enrichment (6-mer frequency, TF over GST control)"
same,binding signal,ELF3,"1.07 fold enrichment (6-mer frequency, TF over GST control)"
same,binding signal,ETV1,"1.18 fold enrichment (6-mer frequency, TF over GST control)"
same,binding signal,ERF,"1.1 fold enrichment (6-mer frequency, TF over GST control)"
same,binding signal,ETV3L,"1.06 fold enrichment (6-mer frequency, TF over GST control)"
same,binding signal,ETS2,"1 fold enrichment (6-mer frequency, TF over GST control)"
same,binding signal,ETV7,"1.04 fold enrichment (6-mer frequency, TF over GST control)"
same,binding signal,ETV3,"1.08 fold enrichment (6-mer frequency, TF over GST control)"
same,binding signal,ETV6,"1.05 fold enrichment (6-mer frequency, TF over GST control)"
